# Source: PubChem BioAssay (Johns Hopkins Ion Channel Center)
# KCNQ2 enhance – enhances the rat KCNQ2 potassium channel; CHO-K1 KCNQ2, FluxOR thallium flux fluorescence; stronger effect = higher value; AID 2239; B-score at 10 µM; O88943; hit rate 0.54% among 310,000;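 active = fluorescence ratio B-score at least 3 SD of library B-scores, with initial fluorescence B-score within 3 of them, cut at about 5.3 in these data; same plate scores as AID 2156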;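 also: B-score of peak minus minimum over baseline fluorescence ratio after K+ and Tl+ stimulus; positive B-score means potentiation of KCNQ2 with more thallium influx and brighter signal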
# KCNQ2 block – blocks the rat KCNQ2 potassium channel; O88943; CHO-K1 KCNQ2, FluxOR thallium flux, 20 min; stronger effect = lower value; B-score at 10 µM; hit rate 1.1% among 310,000; AID 2156;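 active = fluorescence ratio B-score at most minus 3 library SDs, with starting brightness B-score within 2 library SDs, cut at about -5.5 in these data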
# Kir21 conf inh – confirmation of mouse Kir2.1 potassium channel inhibitors. shares compounds with KCNQ2 enhance. Kir2.1-expressing cells, FluxOR thallium flux fluorescence; stronger effect = lower value. Tl flux remaining, % of negative control (stronger effect = lower value), % at 10 µM. hit rate 41% among 2,300;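 active = Primary-screen hit whose thallium flux fell at least 3 control SD below untreated wells in both duplicates, with normal baseline fluorescence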;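 also: 0% = blank wells without stimulus and 100% = stimulated no-compound controls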
# HEK293 Tl flux – counter-screen for Kir2.1 inhibitors: effect in parental HEK293 cells; FluxOR signal as % of negative control (100 = no effect), % at 10 µM; FluxOR thallium flux fluorescence; 0% = unstimulated blank wells; hit rate 19% among 2,300; shares compounds with KCNQ2 enhance;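 active = dye signal at least 3 control SD above or below untreated wells in both duplicates, raw fluorescence within 3, either direction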;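 also: percent is based on the flux ratio of peak minus minimum fluorescence over baseline F0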
# CHO-K1 ctr – parental CHO-K1 activity in KCNQ2 potentiator counter-screen; shares compounds with KCNQ2 enhance; parental CHO-K1 cells, FluxOR thallium flux fluorescence; zero = vehicle mean+3SD, 100% = vehicle-minus-blank window; activity increase over 3SD of controls, % at 10 µM; hit rate 43% among 1,200; AID 2282;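 active = signal rise of at least 3 SD above the untreated control mean, in both duplicate wells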;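 also: counter screen of KCNQ2 potentiator hits so any rise reflects channel-independent effects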
# KCNQ1 sel pot – selectivity of KCNQ2 potentiators: effect on human KCNQ1 | shares compounds with KCNQ2 enhance | CHO KCNQ1 stable, FluxOR thallium flux fluorescence; beyond 3SD, as % of vehicle-control signal | activation over 3SD threshold, % at 10 µM | hit rate 28% among 1,200 | AID 2283;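 active = fluorescence ratio rise of at least 3 SD of vehicle wells above their mean, in both replicate wells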;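 also: 0% = vehicle mean plus 3 SD and 100% = vehicle minus unstimulated blank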
# KCNQ2 pot conf – rat KCNQ2 channel potentiator confirmation. shares compounds with KCNQ2 enhance. CHO-KCNQ2 cells, FluxOR thallium flux fluorescence. potentiation, less the hit threshold, % at 10 µM. hit rate 68% among 1,200. AID 2287;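 active = fluorescence ratio rising 3 SD or more over the vehicle control mean in both replicates, plus primary screen hit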;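 also: peak minus minimum thallium fluorescence divided by baseline after K/Tl stimulus; 0% = vehicle mean plus 3 SD and 100% = vehicle minus unstimulated blank difference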
# Kir2-1 sel – tests whether KCNQ2 potentiators also affect mouse Kir2.1. AID 2345. hit rate 2% among 1,200. activity over 3SD threshold, % at 10 µM. HEK293 Kir2.1, FluxOR thallium flux fluorescence. shares compounds with KCNQ2 enhance;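 active = fluorescence ratio rise of at least 3 SD above the vehicle-control mean, seen in both replicates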;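 also: 0% = vehicle mean plus 3 SD and 100% = vehicle minus no-stimulus blank window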
# KCNQ2 W236L MoA – KCNQ2 potentiators acting on retigabine-insensitive rat KCNQ2 W236L mutant; shares compounds with KCNQ2 enhance; CHO KCNQ2-W236L, automated patch clamp current; current increase over 3SD of negative controls (%), stronger effect = higher value, % at 25 µM; hit rate 10% among 940; AID 2558;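 active = current increase at least 3 SD of the untreated controls above them in both duplicate recordings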
# Target sequence (O88943 whole entry W236L, looked up): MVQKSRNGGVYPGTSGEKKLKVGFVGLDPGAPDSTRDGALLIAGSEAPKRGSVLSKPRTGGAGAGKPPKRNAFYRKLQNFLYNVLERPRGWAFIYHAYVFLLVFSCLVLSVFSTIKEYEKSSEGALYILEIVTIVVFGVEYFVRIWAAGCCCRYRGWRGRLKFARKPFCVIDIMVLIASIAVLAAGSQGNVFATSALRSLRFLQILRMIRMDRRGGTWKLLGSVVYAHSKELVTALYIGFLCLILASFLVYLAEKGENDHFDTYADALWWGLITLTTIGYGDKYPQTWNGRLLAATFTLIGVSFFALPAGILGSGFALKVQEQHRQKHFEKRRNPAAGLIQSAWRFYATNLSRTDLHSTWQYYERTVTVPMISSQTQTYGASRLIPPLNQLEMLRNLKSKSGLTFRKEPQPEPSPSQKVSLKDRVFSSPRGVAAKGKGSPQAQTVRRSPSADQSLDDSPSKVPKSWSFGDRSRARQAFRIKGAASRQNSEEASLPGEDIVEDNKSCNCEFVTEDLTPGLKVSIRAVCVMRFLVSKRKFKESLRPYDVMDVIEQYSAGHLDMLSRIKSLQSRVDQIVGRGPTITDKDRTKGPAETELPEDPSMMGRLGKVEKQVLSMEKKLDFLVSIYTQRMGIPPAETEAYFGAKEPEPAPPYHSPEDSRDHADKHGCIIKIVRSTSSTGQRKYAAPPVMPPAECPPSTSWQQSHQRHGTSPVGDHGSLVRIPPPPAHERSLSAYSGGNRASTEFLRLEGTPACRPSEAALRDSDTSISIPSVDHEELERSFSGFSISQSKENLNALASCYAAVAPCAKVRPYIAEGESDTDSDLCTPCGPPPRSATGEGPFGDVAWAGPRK
# The depositor's hits bear a star; i = inactive; . = not tested or not shown. Sampled rows, rich in hits. Any-hit rate of the full collection: about 1.6%.
SMILES,KCNQ2 enhance,KCNQ2 block,Kir21 conf inh,HEK293 Tl flux,others
COc1ccc(/C=N/N2CCN(c3ccccc3OC)CC2)cc1Br,.,i,.,.,
COc1cccc(CN(c2ccc3c(c2)CCC3)S(=O)(=O)c2ccc(-n3cnnn3)c(OC)c2)c1,.,i,.,.,
CCc1ccc(NC(=O)c2cccc(C(=O)Nc3ccc(CC)cc3)n2)cc1,0.46,i,.,.,
C#CCSc1nnc(C)c(C)n1,0.47,i,.,.,
O=C(Nc1ccccc1)C1=C(c2ccccc2)S(=O)(=O)CCS1(=O)=O,8.09*,i,i,i,CHO-K1 ctr=-16.1;KCNQ1 sel pot=-21.6;KCNQ2 pot conf=3.7*;Kir2-1 sel=-38.8;KCNQ2 W236L MoA=3.5%*
NCCCCCc1nnc(SCc2ccc(Cl)c(Cl)c2)o1,0.4,i,.,.,
COc1ccc(NC(=O)Nc2ccccc2C(=O)N2CCCC2)cc1,1.64,i,.,.,
CCCCOCCCNc1ncnc2c1[nH]c1ccccc12,.,i,44.5%*,i,
COc1ccc(-c2cccc(NC(=O)c3ccc4c(c3)OCO4)c2)nn1,1.49,i,.,.,
Cc1cc(Cl)ccc1OCC(=O)Nc1ccccc1N1CCOCC1,.,i,.,.,
OC(CNCc1ccc(F)cc1)(c1ccccc1)c1ccc(F)cc1 (stereo unspecified),.,i,i,i,
COc1ccccc1NC(=O)c1nn(C)c(C(=O)Nc2ccccc2OC)c1[N+](=O)[O-],.,i,.,.,
CN(C)CCCOC(=O)c1sc2ccccc2c1Cl,.,i,29.0%*,i,
N#Cc1c(N2CCOCC2)nc(N2CCCCC2)c2c1CCN(C1CCCCC1)C2,10.8*,i,i,i,CHO-K1 ctr=-15.7;KCNQ1 sel pot=10.4*;KCNQ2 pot conf=16.2*;Kir2-1 sel=-21.9;KCNQ2 W236L MoA=i
O=C1CC(NCCC2=CCCCC2)C(=O)N1c1cccc(Cl)c1Cl (stereo unspecified),.,i,.,.,
O=C(NCCO)C(=O)c1c(-c2ccc(Cl)cc2)cc2ccccn12,.,i,.,.,
O=C(Cn1c(=O)cnc2ccccc21)N1CCN(S(=O)(=O)c2ccccc2Br)CC1,.,i,.,.,
O=C(CCc1cccc(Cl)c1)N1CCCC(Nc2ccccc2)C1 (stereo unspecified),-7.05,-7.05*,69.5%*,i,
CC(C)NC(=O)Nc1n[nH]c(Nc2ccc(Cl)cc2)n1,5.61*,i,i,i,CHO-K1 ctr=9.6*;KCNQ1 sel pot=-20.9;KCNQ2 pot conf=-3.8;Kir2-1 sel=-27.1;KCNQ2 W236L MoA=i
O=C(NCc1ccc2c(c1)OCO2)Nc1cccc(Cl)c1,20.9*,i,i,i,CHO-K1 ctr=-11.4;KCNQ1 sel pot=-30.7;KCNQ2 pot conf=69.6*;Kir2-1 sel=-25.7;KCNQ2 W236L MoA=i
CC(=O)N1CCN(c2ccccc2NC(=O)COc2cc(C)cc(C)c2)CC1,.,i,.,.,
CCOC(=O)c1cccc(OCC(O)CNCCOc2ccccc2F)c1 (stereo unspecified),0.64,i,.,.,
COc1cc(CNCc2ccccn2)ccc1OCC(N)=O,1.79,i,.,.,
CCC(C)C(NC(=O)/C(=C\c1ccccc1)NC(=O)c1ccc(OC)cc1)C(=O)O (stereo unspecified),1.51,i,.,.,
O=C1NC(=S)S/C1=C\c1ccc2ccccc2c1,11*,i,i,i,CHO-K1 ctr=54.7*;KCNQ1 sel pot=-12.5;KCNQ2 pot conf=41.8*;Kir2-1 sel=-37.8;KCNQ2 W236L MoA=i
SMILES,KCNQ2 enhance,KCNQ2 block,Kir21 conf inh,HEK293 Tl flux,others
Cc1ccc(NC(=O)NCCSc2ccc(C)cc2)cc1,5.48*,i,i,i,CHO-K1 ctr=-3.9;KCNQ1 sel pot=48.2*;KCNQ2 pot conf=-4.5;Kir2-1 sel=-26.2
C/C(=C/CCC(C)[C@H]1CC[C@@]2(C)C3=C(CC[C@]12C)[C@@]1(C)CCC(=O)C(C)(C)[C@@H]1CC3)C(=O)O (stereo partly specified),21.4*,i,i,i,CHO-K1 ctr=1.4*;KCNQ1 sel pot=-11.0;KCNQ2 pot conf=-26.1;Kir2-1 sel=-33.0
CCN(CC)CCN1C(=O)C(=O)/C(=C(/O)c2ccc(S(=O)(=O)N3CCOCC3)cc2)C1c1ccc(C)cc1 (stereo unspecified),0.4,i,.,.,
Cc1ccccc1-c1nc2ccccc2c(=O)n1/N=C/c1ccc([N+](=O)[O-])cc1,.,i,.,.,
CN(CC(=O)NCCc1ccc(F)cc1)Cc1ccc(Br)cc1,-5.74,-5.74*,58.0%*,i,
CC1CCCCC1Nc1nc2ccc(Cl)cc2n2cnnc12 (stereo unspecified),.,i,.,.,
COc1cc(CNCCc2ccccc2)cc(Br)c1OCC(=O)Nc1ccccc1C,-7.11,-7.11*,55.0%*,i,
Cc1csc(NC(=O)c2cc3c(s2)CCCC3)n1,7.28*,i,i,i,CHO-K1 ctr=95.9*;KCNQ1 sel pot=-18.2;KCNQ2 pot conf=-2.5;Kir2-1 sel=-28.8;KCNQ2 W236L MoA=i
CCc1nc(SCC(=O)Nc2ccc(N(C)C)cc2)c2ccccc2n1,0.09,i,.,.,
CSc1cccc(NC(=S)N(Cc2ccc(C)cc2)Cc2ccccn2)c1,.,i,.,.,
Cc1cccc2cc(C#N)c(SCC(=O)N3CC(=O)Nc4ccccc43)nc12,0.49,i,.,.,
COC(=O)c1ccc(C(=O)NC(=S)Nc2nc3c(s2)CCCC3)cc1,7.29*,i,i,i,CHO-K1 ctr=83.4*;KCNQ1 sel pot=-7.4;KCNQ2 pot conf=-7.9;Kir2-1 sel=-42.2;KCNQ2 W236L MoA=i
Cc1ccc(C)c(OCCCNCc2ccccc2)c1,.,i,23.5%*,i,
Cc1ccc2nc(-c3ccncc3)c(NC3CCCCC3)n2c1,.,i,.,.,
O=C(CSc1nnc(NC(=O)c2ccc(F)cc2F)s1)NC1CC1,.,i,.,.,
O=C(NNC(=S)Nc1ccc(F)cc1)C1CC1c1ccc(Cl)cc1 (stereo unspecified),1.66,i,.,.,
COc1ccc(CNCC(O)(c2ccccc2)c2ccccc2)cc1,.,i,55.5%*,i,
COc1ccccc1N1CCN(C(=O)c2c(C)cc(=O)oc2C)CC1,0.41,i,.,.,
S=c1[nH]c(-c2ccccc2)cs1,11.2*,i,i,147.0%*,CHO-K1 ctr=9.5*;KCNQ1 sel pot=-15.0;KCNQ2 pot conf=65.7*;Kir2-1 sel=-39.1;KCNQ2 W236L MoA=i
Cc1ccc(C(C(=O)NC2CCCCC2)N(CC2CCCO2)C(=O)CNC(=O)c2cccs2)cc1 (stereo unspecified),.,i,.,.,
Cc1ccc(-n2c(SCC(=O)Nc3ccc4c5c(cccc35)CC4)nc(O)cc2=O)cc1,2.31,i,.,.,
N[C@@H](Cc1cc(I)c(Oc2ccc(O)c(I)c2)c(I)c1)C(=O)O,0.38,i,.,.,
COC(=O)C1CCN(C(=O)COC(=O)CSc2ccc(C(N)=O)cc2[N+](=O)[O-])CC1,.,i,.,.,
O=C(CSc1ccc(Cl)cc1)NCc1ccco1,0.37,i,.,.,
O=C(NCCC(=O)N1CCc2ccccc21)c1ccccc1Cl,.,i,.,.,
COC(=O)c1ccc2c(=O)n(CCN3CCOCC3)c(SCC(=O)NCc3ccccc3)nc2c1,1.23,i,.,.,
NS(=O)(=O)c1ccc(CNC(=O)c2cccnc2Cl)cc1,0.85,i,.,.,
